High-throughput results from PubChem BioAssay.
TGFb inhibitor = blocks TGF-b signaling; 410,000 compounds, 1.2% hits; Potency, µM (top dose mostly 46.1 µM), actives largely listed as inhibitors; HepG2 CAGA-GFP TGF-b/SMAD3 reporter, GFP fluorescence, 18 h; TGF-beta stimulated, 500 pg/mL final; further: nearly all actives have a fitted effect of over 65% in size
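Read-out: total well GFP (ex488/em500-530) summed from mean per-cell fluorescence. Cells: HEPG2 CAGA-GFP, 1% FBS DMEM, 18 h at 37 degrees C with 500 pg/mL final TGF-beta. Unstimulated wells served as the full-inhibition control; stimulated DMSO wells = 0%.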
IL-1B inflam inh = blocks inflammasome-driven IL-1 beta release; THP-1 LPS/ATP IL-1B secretion, AlphaLISA, 16 h; hits give low values; activity change, % at 57.5 µM; 360,000 compounds, 4.7% hits; in the data active means activity change below about -50%; inconclusive means mostly about -30% to -49%
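THP-1 cells pretreated 1 hr with compounds (up to 57.5 uM final), then stimulated with LPS (250 ng/mL final) plus ATP (1.25 mM final); secreted IL-1B measured by AlphaLISA after 16 hr, decreased signal indicating inhibition.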
DT40 TDP1 CPT = DT40-hTDP1 cell growth loss with CPT; chicken DT40 Tdp1-/-;hTDP1 cells + 20 nM CPT, ATP luminescence, 48 h; Potency, µM (top dose mostly 46.2 µM), usual class: inhibitors; 420,000 compounds, 12% hits; further: nearly all actives have a fitted effect of over 55% in size
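Chicken DT40 Tdp1-/- cells stably complemented with human TDP1 were seeded at 400 cells/well in medium containing 20 nM camptothecin, exposed to pin-transferred compounds, and grown at 37 °C for at least 48 hr. Viability was read as ATP luminescence.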
ASM inhibitor = inhibitors of human secretory acid sphingomyelinase; P17405; placental ASM, HMU-PC fluorogenic substrate, 60 min; Potency, µM (titrated, usually from 57.5 µM), actives largely listed as inhibitors; 340,000 compounds, 0.006% hits; AID 504937
Target sequence (P17405 47-631 limits assumed): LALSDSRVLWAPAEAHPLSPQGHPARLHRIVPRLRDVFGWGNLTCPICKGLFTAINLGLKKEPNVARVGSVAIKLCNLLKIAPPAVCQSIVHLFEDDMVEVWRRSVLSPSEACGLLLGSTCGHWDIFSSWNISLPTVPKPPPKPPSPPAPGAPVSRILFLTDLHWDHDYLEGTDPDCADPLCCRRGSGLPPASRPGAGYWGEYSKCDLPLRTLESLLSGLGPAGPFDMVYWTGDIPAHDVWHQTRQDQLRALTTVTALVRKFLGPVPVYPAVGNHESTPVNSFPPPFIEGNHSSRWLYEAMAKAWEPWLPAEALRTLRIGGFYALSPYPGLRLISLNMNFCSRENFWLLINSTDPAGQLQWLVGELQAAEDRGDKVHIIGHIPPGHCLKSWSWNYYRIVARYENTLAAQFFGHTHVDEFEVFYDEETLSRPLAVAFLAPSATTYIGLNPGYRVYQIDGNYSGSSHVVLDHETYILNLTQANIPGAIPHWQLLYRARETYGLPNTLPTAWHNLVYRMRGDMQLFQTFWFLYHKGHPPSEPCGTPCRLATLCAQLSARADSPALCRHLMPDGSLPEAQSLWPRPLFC
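Human placenta-derived ASM enzyme was preincubated with compound for 10 minutes at room temperature, then given fluorogenic substrate HMU-PC0 (9 uM final) for 60 minutes at 37 °C; a pH 10 stop preceded fluorescence reading at Ex 386/Em 447 nm.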
HepG2 tox = kills HepG2 cells in TGF-b inhibitor counter-screen; Potency, µM (highest dose often 46.1 µM), actives largely listed as cytotoxic; 410,000 compounds, 0.76% hits; HepG2 CAGA-GFP viability, ATP luminescence, 18 h
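HepG2 CAGA-GFP cells (1000/well, DMEM with 1% FBS) received compound, then TGF-beta at 500 pg/mL final, and were incubated 18 hours at 37 degrees C. Viability was read by CellTiter-Glo luminescence. Media-only wells were set as complete cell-killing and DMSO as no toxicity.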
DT40 TDP1 no CPT = qHTS for Inhibitors of human tyrosyl-DNA phosphodiesterase 1 (TDP1): qHTS in cells in absence of CPT; DT40 Tdp1-/- hTDP1 cells, no CPT, ATP luminescence, 48 h; Potency, µM (highest dose often 46.2 µM), most hits filed as inhibitors; 420,000 compounds, 15% hits; AID 686978, 2013; further: nearly all actives have a fitted effect of over 55% in size
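Chicken DT40 Tdp1-/- cells complemented with human TDP1, screened without camptothecin (DMSO vehicle only), 400 cells/well. Compounds pin-transferred, cells incubated at 37 °C for at least 48 hr. Growth read as ATP-dependent luminescence (CellTiter-Glo, 30 min at RT).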
Of the large screens only hits and unclear results are named; the others gave an inactive call. Hits are enriched below; roughly 19% of the tested compounds scored in any of these assays. Unless noted, the call rests on the fitted dose curve; in most records, active means well fitted curve in the direction sought with a large enough effect; inconclusive means small, poorly fitted or top-dose-only effect, or another doubt; inactive means no such curve, though single readings can be large; an effect the other way counts as inactive or inconclusive.

CCCCCN1C=CC(=C2C(=O)c3ccccc3C2=O)C=C1	DT40 TDP1 CPT 13µM, DT40 TDP1 no CPT inconclusive
CCOC(=O)CSc1nnc(CNc2ccc(Cl)cc2)n1-c1ccccc1	TGFb inhibitor inconclusive
COc1cc2c(cc1OC)CN(C(=O)CN1CCN(S(=O)(=O)c3ccccc3)CC1)CC2	DT40 TDP1 CPT inconclusive, DT40 TDP1 no CPT inconclusive
Cc1cc(C)cc(NC(=O)C2CCCN(S(=O)(=O)c3cccc4nsnc34)C2)c1 (stereo not given)	DT40 TDP1 CPT 18µM, DT40 TDP1 no CPT 16µM (no result: IL-1B inflam inh, ASM inhibitor)
COCc1cc(=O)[nH]c(/N=C(\N)Nc2cccc(C)c2)n1	none
O=C(CN1C(=O)S/C(=C\c2cccc(Cl)c2)C1=O)NC1C=CS(=O)(=O)C1 (stereo not given)	IL-1B inflam inh -67, DT40 TDP1 CPT inconclusive
CCc1nnc(NC(=O)C2CCN(C(=O)c3ccco3)CC2)s1	none
CCOC(=O)c1cc(-c2ccccc2)sc1NC(=O)C(C)Sc1nnc(C)s1 (stereo not given)	IL-1B inflam inh -77
O=C(N/N=C/c1c(O)ccc2ccccc12)c1ccc(Br)o1	DT40 TDP1 CPT 5.2µM, DT40 TDP1 no CPT 4.6µM
CC(O)[C@H]1CNC(=S)N1CCc1cccc(F)c1 (stereo not given in full)	none
O=C(Nc1ccc(Cl)c(S(=O)(=O)N2CCOCC2)c1)c1ccccn1	none
CCOC(=O)c1c(NC(=O)C[n+]2ccc(Cc3ccccc3)cc2)sc(C)c1C	IL-1B inflam inh -74, DT40 TDP1 CPT 12µM, ASM inhibitor inconclusive, DT40 TDP1 no CPT 6.5µM
Cc1cccc(-c2nc3c4ccccc4nc(NCCc4ccccc4)n3n2)c1	DT40 TDP1 CPT inconclusive, DT40 TDP1 no CPT inconclusive (no result: IL-1B inflam inh, ASM inhibitor)
O=C1[C@@H]2C(c3cccnc3)=NO[C@@H]2C(=O)N1c1ccc2ccccc2c1	DT40 TDP1 CPT 6.5µM, DT40 TDP1 no CPT 18µM (no result: IL-1B inflam inh)
Cc1ccsc1CN1CCN(c2ccccn2)CC1	DT40 TDP1 CPT inconclusive
CCC(=O)N[C@@H]1CC[C@@H](CCNC(=O)Nc2ccc(F)cc2)O[C@@H]1CO	none (no result: TGFb inhibitor, ASM inhibitor, HepG2 tox)
CCCN1C(=O)C(Cc2nc3ccccc3c(=O)n2-c2cccc(C)c2)c2ccccc21 (stereo not given)	DT40 TDP1 CPT inconclusive, DT40 TDP1 no CPT inconclusive (no result: IL-1B inflam inh, ASM inhibitor)
Cc1ccc(-c2nc(C3CCN(S(=O)(=O)c4ccc(C(C)(C)C)cc4)CC3)no2)cc1	DT40 TDP1 CPT inconclusive, DT40 TDP1 no CPT inconclusive
Cn1c(/N=C/c2c(O)ccc3ccccc23)nc2ccccc21	DT40 TDP1 CPT 3.3µM, DT40 TDP1 no CPT 5.8µM
NC(=O)CC(NC(=O)c1ccc(Br)cc1)c1ccc(NC2CCCCC2)c([N+](=O)[O-])c1 (stereo not given)	DT40 TDP1 CPT 15µM, DT40 TDP1 no CPT 16µM
Cc1c(C(=O)Nc2ccc(F)c(F)c2)oc2ccc(S(=O)(=O)N3CCCCC3)cc12	TGFb inhibitor inconclusive, IL-1B inflam inh inconclusive, DT40 TDP1 CPT 23.1µM, DT40 TDP1 no CPT inconclusive
COC(=O)N1CCCCC1c1cc(C(=O)N2CCOCC2)no1 (stereo not given)	none (no result: ASM inhibitor)
CCc1ccc(S(=O)(=O)Nc2cccc(-c3ccc4nnc(C)n4n3)c2)s1	DT40 TDP1 CPT 23.1µM, DT40 TDP1 no CPT 16.4µM
CC(=Nc1ccccc1)C1=C(O)C(Cc2ccc(F)cc2)NC1=O (stereo not given)	DT40 TDP1 CPT 1µM, DT40 TDP1 no CPT 1.2µM (no result: ASM inhibitor)
COc1ccc(Oc2ccc(/C=N/NC(=O)c3cccnc3)cc2[N+](=O)[O-])cc1	IL-1B inflam inh inconclusive, DT40 TDP1 CPT inconclusive, DT40 TDP1 no CPT 21µM
O=C(O)C1=C[C@@H](c2ccc(C(F)(F)F)cc2)C[C@@H](OCCCCO)O1	none
COc1cc(C(=O)OCC(C)=O)c([N+](=O)[O-])cc1OC	none
Cc1ccc(OCCNC(=O)c2cccc(S(=O)(=O)NCc3ccccc3)c2)cc1	DT40 TDP1 CPT 4.11µM, DT40 TDP1 no CPT 4.61µM
O=c1ccc2ccc(OCc3ccccc3)cc2o1	none
COC(=O)C1(C(=O)OC)CCCCN(S(=O)(=O)c2ccc(C)cc2)CCC1	DT40 TDP1 CPT inconclusive, DT40 TDP1 no CPT 20.6µM (no result: TGFb inhibitor, ASM inhibitor, HepG2 tox)
